About 8,800 targets were measured; listed, in parts, are those with a hit and a random draw of the rest. About 0.5% of all pairs of compound and target were hits.
The targets below were run with CN1CCN(c2nc(C3=C(c4c[nH]c5ccccc45)C(=O)NC3=O)c3ccccc3n2)CC1 [sotrastaurin] (assay: log2 fold change, soluble protein after heating vs DMSO (PISA); higher = thermal stabilisation; K562 lysate, 10 uM; active = over 0.2 and 3.5 SD of the protein, either way, in both replicates (recomputed)).
Procedure, shortened: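 K562 pellets were dounce-homogenised in PBS pH 7.4 with 1 mM MgCl2, and the crude extract at 1 mg/mL protein was treated with 10 μM compound for 30 min. Aliquots were heated for 3 min across 48°C-58°C, pooled, and brought to 0.5% NP-40 at 4°C; soluble protein was the supernatant after 21,000xg for 90 min. Soluble protein was quantified by TMTpro 16plex LC-MS/MS with channel sums equalised, and reported as log2 fold change in thermal stability against DMSO controls, with values from duplicates.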
Chain of UniProt Q9H257 (Q9H257 whole entry, looked up): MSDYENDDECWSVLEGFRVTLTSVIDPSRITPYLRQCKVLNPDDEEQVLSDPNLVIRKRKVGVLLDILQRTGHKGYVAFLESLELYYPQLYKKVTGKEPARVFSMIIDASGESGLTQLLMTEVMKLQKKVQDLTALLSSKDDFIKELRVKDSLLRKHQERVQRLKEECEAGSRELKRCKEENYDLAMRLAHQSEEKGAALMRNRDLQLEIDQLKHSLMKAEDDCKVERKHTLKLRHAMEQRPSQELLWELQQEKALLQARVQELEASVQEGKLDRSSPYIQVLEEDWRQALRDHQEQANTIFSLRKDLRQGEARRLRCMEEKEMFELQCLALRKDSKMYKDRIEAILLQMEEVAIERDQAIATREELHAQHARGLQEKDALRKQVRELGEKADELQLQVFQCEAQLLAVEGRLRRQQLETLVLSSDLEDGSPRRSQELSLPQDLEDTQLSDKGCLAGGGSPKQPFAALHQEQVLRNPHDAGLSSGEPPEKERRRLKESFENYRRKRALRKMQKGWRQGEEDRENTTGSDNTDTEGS
Chain of UniProt Q9NXV6 (Q9NXV6 whole entry, looked up): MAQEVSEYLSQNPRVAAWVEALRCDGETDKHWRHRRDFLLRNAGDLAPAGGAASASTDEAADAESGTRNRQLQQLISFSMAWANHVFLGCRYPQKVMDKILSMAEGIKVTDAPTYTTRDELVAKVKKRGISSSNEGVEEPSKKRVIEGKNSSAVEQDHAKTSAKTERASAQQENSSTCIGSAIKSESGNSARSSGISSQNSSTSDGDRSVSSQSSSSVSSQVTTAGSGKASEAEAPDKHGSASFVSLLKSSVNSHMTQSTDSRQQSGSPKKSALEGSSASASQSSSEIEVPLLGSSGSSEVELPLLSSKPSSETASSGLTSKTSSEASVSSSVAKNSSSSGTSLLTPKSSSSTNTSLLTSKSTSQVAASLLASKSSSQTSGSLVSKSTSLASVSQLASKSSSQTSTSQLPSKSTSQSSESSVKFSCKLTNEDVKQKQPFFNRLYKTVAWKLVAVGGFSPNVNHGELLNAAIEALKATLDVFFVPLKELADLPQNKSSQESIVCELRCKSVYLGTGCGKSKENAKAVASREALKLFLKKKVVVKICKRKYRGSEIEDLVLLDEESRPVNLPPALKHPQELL
Chain of UniProt O14965 (O14965 whole entry, looked up): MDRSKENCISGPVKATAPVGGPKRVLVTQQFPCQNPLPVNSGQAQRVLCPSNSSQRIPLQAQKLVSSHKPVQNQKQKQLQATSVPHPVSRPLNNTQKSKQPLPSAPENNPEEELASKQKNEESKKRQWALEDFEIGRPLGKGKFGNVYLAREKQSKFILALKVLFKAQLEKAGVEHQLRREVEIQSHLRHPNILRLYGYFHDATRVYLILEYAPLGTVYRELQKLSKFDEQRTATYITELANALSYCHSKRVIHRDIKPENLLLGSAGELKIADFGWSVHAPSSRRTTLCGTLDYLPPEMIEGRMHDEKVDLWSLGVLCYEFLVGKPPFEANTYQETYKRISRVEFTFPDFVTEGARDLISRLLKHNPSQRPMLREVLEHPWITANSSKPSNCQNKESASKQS
Chain of UniProt O60566 (O60566 whole entry, looked up): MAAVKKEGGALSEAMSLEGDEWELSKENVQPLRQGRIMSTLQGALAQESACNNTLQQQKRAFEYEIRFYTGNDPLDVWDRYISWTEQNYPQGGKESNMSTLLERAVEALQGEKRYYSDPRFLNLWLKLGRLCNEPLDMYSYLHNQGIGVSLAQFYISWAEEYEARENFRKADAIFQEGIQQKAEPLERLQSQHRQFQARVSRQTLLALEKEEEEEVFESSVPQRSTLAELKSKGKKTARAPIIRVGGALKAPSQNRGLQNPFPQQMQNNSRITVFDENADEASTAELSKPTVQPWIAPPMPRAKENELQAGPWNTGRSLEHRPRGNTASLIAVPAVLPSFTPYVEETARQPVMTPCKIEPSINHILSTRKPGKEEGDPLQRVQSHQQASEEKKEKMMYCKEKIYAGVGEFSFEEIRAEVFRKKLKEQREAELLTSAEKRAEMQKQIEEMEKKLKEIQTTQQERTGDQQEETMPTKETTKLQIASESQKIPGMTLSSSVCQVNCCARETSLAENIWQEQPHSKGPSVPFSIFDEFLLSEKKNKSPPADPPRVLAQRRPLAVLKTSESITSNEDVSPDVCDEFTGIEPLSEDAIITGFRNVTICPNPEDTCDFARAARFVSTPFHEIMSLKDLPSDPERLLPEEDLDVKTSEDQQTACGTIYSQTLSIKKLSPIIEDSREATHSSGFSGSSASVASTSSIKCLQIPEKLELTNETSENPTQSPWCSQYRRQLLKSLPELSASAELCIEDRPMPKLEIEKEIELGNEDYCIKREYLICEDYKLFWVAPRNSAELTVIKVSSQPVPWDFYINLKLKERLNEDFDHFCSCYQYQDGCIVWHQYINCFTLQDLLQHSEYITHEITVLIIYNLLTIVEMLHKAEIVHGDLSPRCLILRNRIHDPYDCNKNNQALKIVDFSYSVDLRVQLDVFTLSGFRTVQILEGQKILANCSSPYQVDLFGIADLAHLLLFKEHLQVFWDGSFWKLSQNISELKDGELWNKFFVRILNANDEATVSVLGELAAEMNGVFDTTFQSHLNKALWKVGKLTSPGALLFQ
Chain of UniProt Q9Y2V2 (Q9Y2V2 whole entry, looked up): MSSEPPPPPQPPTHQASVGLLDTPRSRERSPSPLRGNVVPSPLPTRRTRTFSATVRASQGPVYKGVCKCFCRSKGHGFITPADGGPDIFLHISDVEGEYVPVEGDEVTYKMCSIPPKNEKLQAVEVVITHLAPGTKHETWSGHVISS
Chain of UniProt O75143 (O75143 whole entry, looked up): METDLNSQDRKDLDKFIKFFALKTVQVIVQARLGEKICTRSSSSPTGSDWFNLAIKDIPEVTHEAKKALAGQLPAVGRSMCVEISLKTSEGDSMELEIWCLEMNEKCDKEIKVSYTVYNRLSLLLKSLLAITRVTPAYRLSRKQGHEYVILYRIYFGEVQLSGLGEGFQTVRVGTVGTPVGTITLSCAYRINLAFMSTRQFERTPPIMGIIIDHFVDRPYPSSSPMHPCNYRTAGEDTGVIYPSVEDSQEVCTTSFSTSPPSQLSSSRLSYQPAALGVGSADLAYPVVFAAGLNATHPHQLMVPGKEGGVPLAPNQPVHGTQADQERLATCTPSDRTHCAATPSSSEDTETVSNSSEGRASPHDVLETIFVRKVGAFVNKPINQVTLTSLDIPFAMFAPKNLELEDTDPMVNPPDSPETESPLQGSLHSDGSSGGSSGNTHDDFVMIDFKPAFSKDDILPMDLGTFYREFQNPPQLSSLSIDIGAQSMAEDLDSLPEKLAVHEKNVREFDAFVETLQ
Chain of UniProt P11274 (P11274 whole entry, looked up): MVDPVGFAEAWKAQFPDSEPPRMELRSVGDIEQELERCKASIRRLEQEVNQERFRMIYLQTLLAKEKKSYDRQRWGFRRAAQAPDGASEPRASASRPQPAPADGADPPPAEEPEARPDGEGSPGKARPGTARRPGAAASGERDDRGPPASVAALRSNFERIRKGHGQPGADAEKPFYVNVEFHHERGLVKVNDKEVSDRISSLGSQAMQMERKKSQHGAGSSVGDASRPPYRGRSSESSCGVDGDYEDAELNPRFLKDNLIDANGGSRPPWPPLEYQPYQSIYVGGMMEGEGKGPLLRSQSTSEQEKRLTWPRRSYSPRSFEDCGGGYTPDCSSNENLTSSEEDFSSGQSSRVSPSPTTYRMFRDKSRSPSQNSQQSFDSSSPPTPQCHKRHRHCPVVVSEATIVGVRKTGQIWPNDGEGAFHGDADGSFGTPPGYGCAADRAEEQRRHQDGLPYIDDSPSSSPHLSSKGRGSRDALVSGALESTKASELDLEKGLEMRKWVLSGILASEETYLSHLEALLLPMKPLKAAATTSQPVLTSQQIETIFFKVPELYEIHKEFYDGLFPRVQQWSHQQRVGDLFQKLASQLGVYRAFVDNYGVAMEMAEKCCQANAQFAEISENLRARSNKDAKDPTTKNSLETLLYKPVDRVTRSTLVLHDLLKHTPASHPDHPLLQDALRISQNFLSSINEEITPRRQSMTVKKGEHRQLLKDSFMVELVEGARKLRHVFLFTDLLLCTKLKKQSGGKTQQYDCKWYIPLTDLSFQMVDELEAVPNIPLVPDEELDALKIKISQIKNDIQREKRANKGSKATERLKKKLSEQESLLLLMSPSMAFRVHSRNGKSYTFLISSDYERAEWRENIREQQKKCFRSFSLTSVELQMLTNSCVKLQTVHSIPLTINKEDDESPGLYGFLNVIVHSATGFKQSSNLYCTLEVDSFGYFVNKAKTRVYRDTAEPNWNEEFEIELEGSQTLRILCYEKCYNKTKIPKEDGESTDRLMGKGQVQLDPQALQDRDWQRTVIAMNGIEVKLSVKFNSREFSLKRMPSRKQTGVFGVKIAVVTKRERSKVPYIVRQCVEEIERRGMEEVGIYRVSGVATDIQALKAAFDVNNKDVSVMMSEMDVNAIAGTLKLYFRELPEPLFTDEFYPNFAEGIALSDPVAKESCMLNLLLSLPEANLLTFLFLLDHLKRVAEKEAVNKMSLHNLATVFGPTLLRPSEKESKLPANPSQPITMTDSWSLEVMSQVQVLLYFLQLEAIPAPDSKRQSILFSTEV
Chain of UniProt Q9BV29 (Q9BV29 whole entry, looked up): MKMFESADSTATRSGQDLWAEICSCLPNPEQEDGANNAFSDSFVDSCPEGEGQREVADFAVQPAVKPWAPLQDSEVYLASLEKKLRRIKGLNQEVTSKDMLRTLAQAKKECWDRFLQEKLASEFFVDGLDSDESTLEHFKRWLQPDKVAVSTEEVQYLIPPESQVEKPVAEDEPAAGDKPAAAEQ
Chain of UniProt P83916 (P83916 whole entry, looked up): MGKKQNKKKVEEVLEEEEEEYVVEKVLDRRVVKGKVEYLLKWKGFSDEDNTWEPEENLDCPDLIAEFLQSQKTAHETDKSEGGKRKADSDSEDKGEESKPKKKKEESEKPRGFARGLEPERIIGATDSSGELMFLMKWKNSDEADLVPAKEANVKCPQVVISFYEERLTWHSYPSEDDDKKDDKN
CENPQ (UniProt Q7L2Z9) was tested, and the log2 fold change was 0.023 (inactive). CD63 (UniProt P08962) was tested, and the log2 fold change was 0.057 (inactive). CARS isoform 3 (UniProt P49589) was tested, and the log2 fold change was 0.041 (inactive). With CCNC (UniProt P24863) the log2 fold change was -0.062 (inactive). CBFA2T3 (UniProt O75081) was tested, and the log2 fold change was 0.015 (inactive). In the case of BUB1B isoform 3 (UniProt O60566), the log2 fold change is reported as 0.009 (inactive). For CES2 isoform 4 (UniProt O00748), the log2 fold change was -0.017 (inactive). With CDC123 (UniProt O75794) the log2 fold change was 0.013 (inactive). For CCDC85B (UniProt Q15834), the log2 fold change was -0.035 (inactive). With CARD9 (UniProt Q9H257) the log2 fold change was -0.01 (inactive). With CANX isoform 2 (UniProt P27824) the log2 fold change was 0.036 (inactive). In the case of CDKN2AIP (UniProt Q9NXV6), the log2 fold change is reported as 0.01 (inactive). For AURKA (UniProt O14965), the log2 fold change was 0.028 (inactive). In the case of CDC42BPA isoform 6 (UniProt Q5VT25), the log2 fold change is reported as -0.023 (inactive). In the case of ATG13 isoform 2 (UniProt O75143), the log2 fold change is reported as 0.053 (inactive). In the case of CARHSP1 (UniProt Q9Y2V2), the log2 fold change is reported as -0.042 (inactive). With CCAR2 (UniProt Q8N163) the log2 fold change was 0.007 (inactive). For ATP6V0A2 (UniProt Q9Y487), the log2 fold change was 0.029 (inactive). With CCPG1 isoform 5 (UniProt Q9ULG6) the log2 fold change was 0.051 (inactive). CCNB1 (UniProt P14635) was tested, and the log2 fold change was -0.038 (inactive). For CCNH (UniProt P51946), the log2 fold change was 0.033 (inactive). In the case of BCAR1 isoform 6 (UniProt P56945), the log2 fold change is reported as -0.038 (inactive). For CDAN1 (UniProt Q8IWY9), the log2 fold change was -0.005 (inactive). In the case of CDK13 (UniProt Q14004), the log2 fold change is reported as -0.036 (inactive). In the case of CFDP1 (UniProt Q9UEE9), the log2 fold change is reported as 0.024 (inactive). For ATP11A (UniProt P98196), the log2 fold change was 0.063 (inactive). With BCKDK (UniProt O14874) the log2 fold change was 0.028 (inactive). With BLOC1S6 (UniProt Q9UL45) the log2 fold change was -0.06 (inactive). CBX1 (UniProt P83916) was tested, and the log2 fold change was 0.038 (inactive). With CDC7 (UniProt O00311) the log2 fold change was 0.036 (inactive). C19orf54 (UniProt Q5BKX5) was tested, and the log2 fold change was -0.027 (inactive). In the case of C8orf37 (UniProt Q96NL8), the log2 fold change is reported as 0.072 (inactive). For CDK2 (UniProt P24941), the log2 fold change was 0.09 (inactive). CEP76 (UniProt Q8TAP6) was tested, and the log2 fold change was 0.085 (inactive). In the case of CDK11B (UniProt P21127), the log2 fold change is reported as 0.01 (inactive). In the case of CASC4 (UniProt Q6P4E1), the log2 fold change is reported as -0.004 (inactive). In the case of CCDC32 isoform 2 (UniProt Q9BV29), the log2 fold change is reported as -0.012 (inactive). For BCR (UniProt P11274), the log2 fold change was -0.018 (inactive). For ATP13A1 (UniProt Q9HD20), the log2 fold change was -0.012 (inactive). In the case of CDKN1C (UniProt P49918), the log2 fold change is reported as -0.054 (inactive).
